This note sets out measurements from PubChem BioAssay (NCI).

Structures are written as SMILES. The panel holds about 83,000 compounds, 20% with a hit somewhere; the sample as a whole holds those more often.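 Single-dose data. Exposure time 48 hours. Values below 10 considered active.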 Values without a mark were called inactive. Activity calls are given as the source filed them.

What all share (experiment): NCI-60 one-dose screen, 48 h (100 = growth as untreated, 0 = no growth, -100 = all killed)
Holding throughout (details): 10 µM unless noted

Assay [1] concerns NCI-H226 lung.
Assay [2] concerns NCI-H322M lung.
Assay [3] relates to HOP-62 NSCLC.
The test system of assay [4] is NCI-H460 lung.
Assay [5] has as its system HOP-92 NSCLC.
Assay [6] deals with NCI-H522 lung.
Assay [7] has as its system A549/ATCC NSCLC.
The test system of assay [8] is 786-0 renal.
The test system of assay [9] is COLO 205 colon.
In assay [10] the test system is DU-145 prostate.

As for `c1ccc2c(NCCCn3ccnc3)c3oc4ccccc4c3nc2c1`, the growth in [1] was -1.35% (active); in assay [2], -13.4% (active); in assay [3] it was 19.5%; in [4] it was -19.3% (active); in assay [5], -23.7% (active); in assay [6] it was -23.1% (active). The growth in [7] is 10.5%; in assay [8] it was 2.46% (active); in assay [9], -30.9% (active); in assay [10], -17.2% (active).

Take `CC(=O)Nc1cc(F)cc(-c2ccc3[nH]cc(-c4ccccc4)c3n2)c1`: the growth in [1] is 30.9%; in [2], 33.4%; in assay [3] it was 3.09% (active); in [4] it was 3.95% (active); in assay [5], 0.206% (active); in assay [6], -67.6% (active). Moreover, the growth was 20.1% in assay [7], 1.48% (active) in assay [8], -68.2% (active) in [9] and 39.8% in assay [10].

As for `C/C(=N/NC(N)=S)c1ccc(Nc2nc(SCC(C)C)nc(-c3ccc(F)cc3)c2C#N)cc1`, the growth was -16.9% (active) in assay [1]; 31.4% in assay [2]; -11.1% (active) in assay [3]; -62.2% (active) in assay [4]; -39.1% (active) in assay [5]; 34.1% in assay [6]. Besides, the growth is -2.25% (active) in assay [7], 4.53% (active) in assay [8], 16.8% in assay [9] and 18.9% in assay [10].

`O=c1[nH]c2ccc(Cl)cc2cc1CSc1ccccc1Nc1nccc(-c2ccc(Cl)cc2)n1`: the growth in assay [1] was 115%; in [2] it was 101%; in assay [3], 101%; in [4] it was 95.3%; in [5], 87.6%; in assay [6], 97.3%. Moreover, the growth in [7] was 86.4%; in assay [8], 93.6%; in assay [9], 116%; in [10], 94.5%.

On to `CC(=O)Oc1ccccc1C(=O)Nc1cc(C(C)C)ccc1C`, for which the growth in assay [1] was 9.84% (active); in assay [2], 11.7%; in [3], 19.6%; in assay [4] it was 9.6% (active); in [5] it was -19.5% (active); in assay [6], 4.56% (active). Besides, the growth in assay [7] was 13.1%; in [8], 25.6%; in assay [9] it was 92.7%; in assay [10], 23.1%.

Consider `COc1ccc(-n2c(SCC(=O)Nc3ccc(-c4nc5ccccc5[nH]4)cc3)nc3ccccc3c2=O)cc1`, for which the growth in assay [1] is 48.5%; in [2], 51.9%; in [3] it was 89.4%; in assay [4], -55.9% (active); in assay [5] it was -33.3% (active); in assay [6], -32.9% (active). For the same molecule, the growth in [7] was -24.4% (active); in assay [8] it was -95.4% (active); in assay [9], 77.5%; in assay [10], 6.71% (active).

As for `CC(O)C(NC(=O)C1CCCN1C(=O)CNC(=O)C1CC(=O)NCC(=O)NC(Cc2c[nH]c3ccccc23)C(=O)NC(Cc2ccc(O)cc2)C(=O)NCC(=O)NC(CO)C(=O)NC(CCC(N)=O)C(=O)NC(Cc2c[nH]c3ccccc23)C(=O)N1)C(=O)NCC(=O)NC(CCC(N)=O)C(=O)NC(CCCNC(=N)N)C(=O)NC(CC(=O)O)C(=O)O` (stereo not given), the growth in assay [1] was 107%; in [2], 95.2%; in assay [3] it was 105%; in assay [4] it was 105%; in [5] it was 94%; in assay [6], 94.9%. Moreover, the growth in assay [7] was 105%; in assay [8] it was 108%; in assay [9] it was 109%; in assay [10] it was 104%.

For `CN(C)CCCOc1c2ccc(Cl)cc2nc2c1oc1ccccc12`, the growth was -0.673% (active) in [1]; -13.1% (active) in assay [2]; 7.02% (active) in [3]; 7.64% (active) in [4]; -4.3% (active) in assay [5]; -39.6% (active) in assay [6]. The growth in assay [7] was 10%; in assay [8] it was 6.22% (active); in assay [9], -59.3% (active); in [10], 5.28% (active).

Regarding `CCN1C(=S)N(CC)C2C1N=C(SC)N2/N=C/C=C/c1ccccc1[N+](=O)[O-]` (stereo not given), the growth in [1] was 92.9%; in assay [2] it was 92.3%; in [3], 99.7%; in assay [4], 93.5%; in assay [5], 79.7%; in assay [6], 93.6%. Also, the growth was 92.8% in assay [7], 101% in assay [8], 120% in assay [9] and 101% in assay [10].

Turning to `Cc1ccc2ccc3ccc(C)nc3c2n1.Cc1ccc2ccc3ccc(C)nc3c2n1.Oc1c(Cl)cc(Cl)c2ccc(CN3CCCCC3)nc12.[Ru]`, the growth in assay [1] was -69% (active); in [2], -83.4% (active); in [3], -57.2% (active); in assay [4], -15.2% (active); in assay [5], -86.5% (active); in [6], -68.8% (active). The growth in [7] is -42.7% (active); in [8], -87.7% (active); in [9], -74.2% (active); in [10], -93.3% (active).

On to `O=C(N/N=C/c1ccc(Br)s1)c1[nH]c2ccc(Br)cc2c1-c1ccccc1`, for which the growth was 52.6% in [1]; 48.2% in assay [2]; 46.5% in assay [3]; 3.52% (active) in assay [4]; 46.6% in assay [5]; -38.5% (active) in [6]. For the same molecule, the growth was 28.8% in assay [7], 11.5% in assay [8], -44.3% (active) in assay [9] and 18.6% in assay [10].

On to `Cc1nc(-c2cc3ccccc3oc2=O)ccc1C(=O)/C=C/c1ccccn1`, for which the growth in [1] was 88.7%; in assay [2], 86.3%; in assay [3] it was 103%; in assay [4], 41.1%; in [5], 80.3%; in assay [6], 58.6%. In addition, the growth in assay [7] was 66.5%; in assay [8], 6.4% (active); in [9] it was 94.7%; in assay [10] it was 47.3%.

Take `O=C(N/N=C/c1ccc([N+](=O)[O-])o1)c1[nH]c2ccc(Br)cc2c1-c1ccccc1`: the growth in [1] was 15.8%; in [2], 41.2%; in [3] it was 24.2%; in assay [4] it was -31.4% (active); in [5], -4.17% (active); in [6], -26.3% (active). For the same molecule, the growth is 21.6% in assay [7], -5.08% (active) in assay [8], 5.51% (active) in assay [9] and 16.2% in assay [10].

For the molecule `Nc1c(C(=O)c2ccc(Br)cc2)oc2nc(-c3cnccn3)cc(-c3cccs3)c12`, the growth in assay [1] is 98.6%; in assay [2] it was 103%; in assay [3], 94%; in assay [4], 97.2%; in [5] it was 90.8%; in assay [6], 98.8%. Moreover, the growth in assay [7] is 103%; in assay [8] it was 102%; in assay [9] it was 118%; in [10], 107%.

In the case of `CS(=O)(=O)Nc1ccc(-c2nn(-c3ccc(S(C)(=O)=O)cc3)cc2/C=C/C(=O)c2ccc(NC(=O)CO[N+](=O)[O-])cc2)cc1`, the growth in [1] was 89.3%; in assay [2], 102%; in assay [3] it was 100%; in [4] it was 110%; in assay [5], 103%; in assay [6], 99.1%. The growth is 101% in assay [7], 102% in assay [8], 114% in [9] and 116% in [10].

`CN1C(=O)N(c2ccccc2)C2N=C(N/N=C/c3ccccc3)SC21` (stereo not given): the growth in assay [1] was 58.7%; in [2], 42.5%; in [3], 39%; in assay [4], 9.53% (active); in [5], 55.1%; in assay [6] it was -12.3% (active). In addition, the growth in [7] was 33%; in assay [8], 33.9%; in [9] it was 3.78% (active); in assay [10] it was 19.6%.

For `CCOC(=O)c1csc(NC(=O)CSc2nc3sc4c(c3c(=O)n2-c2ccc(Cl)cc2)CCCC4)n1`, the growth in [1] is 101%; in assay [2] it was 101%; in [3], 101%; in assay [4] it was 100%; in [5], 77.8%; in assay [6] it was 93.3%. In addition, the growth in [7] was 98.6%; in assay [8], 103%; in assay [9] it was 133%; in [10], 107%.

On to `O=C(CSc1nccc(=O)[nH]1)Nc1ccc(-c2nc3ccccc3[nH]2)cc1`, for which the growth was 105% in [1]; 98.2% in [2]; 94.3% in [3]; 110% in assay [4]; 103% in assay [5]; 104% in assay [6]. Further, the growth in assay [7] is 110%; in [8] it was 101%; in assay [9], 113%; in [10], 106%.

`CNC(=O)c1cc(-c2ccc(NC(=O)Nc3ccc(N4CCN(C)CC4)c(C(F)(F)F)c3)cc2)nc2cccnc12`: the growth in [1] is 84.6%; in [2], -78.4% (active); in assay [3] it was -78.3% (active); in assay [4], -76.3% (active); in assay [5], 79.5%; in [6], -71.9% (active). Besides, the growth was -81.9% (active) in assay [7], -97.1% (active) in [8], -41% (active) in assay [9] and -81.7% (active) in [10].

`Cc1cccc2sc(/N=C(\N)C(Br)Br)nc12`: the growth in assay [1] was 42.8%; in [2], 48.8%; in [3], 67%; in assay [4], 1.4% (active); in [5] it was 47.6%; in [6], -76% (active). Also, the growth was 37.4% in assay [7], 31.6% in assay [8], 27% in assay [9] and 4.67% (active) in assay [10].

As to `C#C[C@]1(O)CC[C@H]2[C@@H]3CC=C4c5sc(-c6ccc(F)cn6)nc5CC[C@]4(C)[C@H]3CC[C@@]21C`, the growth is 55.8% in assay [1]; 65.4% in [2]; 24.6% in [3]; 10.4% in assay [4]; 49.2% in [5]; 56.9% in assay [6]. Besides, the growth is 37.2% in [7], -62.5% (active) in assay [8], 92.2% in [9] and 47.3% in [10].

For the molecule `OC1CCN(CCCOc2c3ccccc3nc3c2oc2ccccc23)CC1`, the growth in assay [1] was -31.2% (active); in assay [2] it was -17% (active); in assay [3], 5.52% (active); in [4], 0.894% (active); in assay [5], -11.8% (active); in [6], -48.6% (active). The growth was -12.2% (active) in assay [7], 7.21% (active) in [8], -63.8% (active) in assay [9] and 1.33% (active) in assay [10].

Consider `COc1ccc(/C=N/NC(=O)c2[nH]c3ccc(Br)cc3c2-c2ccccc2)s1`, for which the growth in [1] is 47.8%; in [2] it was 50.8%; in assay [3], 47.6%; in [4] it was 3.58% (active); in [5], 52.1%; in assay [6], -30.1% (active). The growth was 31.5% in [7], 11.4% in assay [8], -55.8% (active) in assay [9] and 20.4% in [10].

For `CCCC(=O)NC(c1cccnc1)c1cc(C)c2cccnc2c1O` (stereo not given), the growth is 52.6% in assay [1]; 32.4% in [2]; 34.4% in assay [3]; 19.3% in [4]; 49.1% in [5]; 22.2% in assay [6]. The growth is 48.4% in [7], 38.9% in assay [8], 12.7% in [9] and 47.2% in assay [10].

Turning to `Fc1ccc(-c2cc3nc(C(Cl)Cl)nc(-c4ccc(Cl)cc4)n3n2)cc1`, the growth is 78.9% in assay [1]; -44.9% (active) in assay [2]; -25.8% (active) in assay [3]; -66.3% (active) in [4]; 24.7% in [5]; 30.3% in assay [6]. The growth was -58.2% (active) in [7], 47.4% in assay [8], -56.6% (active) in assay [9] and -23% (active) in assay [10].

Turning to `O=C(N/N=C/c1ccc(Cl)s1)c1[nH]c2ccc(Br)cc2c1-c1ccccc1`, the growth in assay [1] was 55.9%; in assay [2], 49.4%; in assay [3], 30.2%; in assay [4], 3.42% (active); in assay [5], 35.6%; in assay [6], -35.1% (active). Further, the growth in [7] is 21.2%; in assay [8], 7.94% (active); in assay [9] it was -68.4% (active); in assay [10] it was 22%.
